Measurements reported in PubChem BioAssay (NCATS).
Records with an inconclusive call do not appear. Entries that show only a call come without a potency. The source made the active and inactive calls. Calls follow the shape of the dose curve; as a rule, active = well fitted cell-killing curve with a large enough effect; inconclusive = small, poorly fitted or top-dose-only effect, or effect the other way; inactive = no such curve, though single readings can be large or run the other way.

experiment: Quantitative High-Throughput drug screen in 47 multiple myeloma cell lines against the NCATS MIPE library collection: OPM1_PLB cell viability assay (AID 1918989); conditions: CellTiter-Glo, 48 h; series mostly up to 45.8 µM; also: nearly all actives have a fitted effect of over 40% in size
From the text: PI: Beverly A. Mock Ph.D.
Laboratory of Cancer Biology and Genetics,
Center for Cancer Research, National Cancer Institute,
National Institute of Health, Bethesda, Maryland
Drug resistance and disease progression are common in multiple myeloma (MM) patients, underscoring the need for new therapeutic combinations. […] We hypothesized that effective combinations would reduce MYC expression and enhance p16 activity. […] These preclinical data identify potentially useful drug combinations for evaluation in drug-resistant MM and reveal potential mechanisms of combined drug sensitivity.
Described herein is the primary MIPE qHTS used to cherrypick compounds. Validated compounds were then further tested for potential synergistic activiy.
[1] Peat TJ, Gaikwad SM, Dubois W, Gyabaah-Kessie N, Zhang S, Gorjifard S, Phyo Z, Andres M, Hughitt VK, Simpson RM, Miller MA, Girvin AT, Taylor A, Williams D, D'Antonio N, Zhang Y, Rajagopalan A, Flietner E, Wilson K, Zhang X, Shinn P, Klumpp-Thomas C, McKnight C, Itkin Z, Chen L, Kazandijian D, Zhang J, Michalowski AM, Simmons JK, Keats J, Thomas CJ, Mock BA. Drug combinations identified by high-throughput screening promote cell cycle transition and upregulate Smad pathways in myeloma. Cancer Lett. 2023 Aug 1;568:216284. doi: 10.1016/j.canlet.2023.216284. Epub 2023 Jun 24. PMID: 37356470; PMCID: PMC10408729.
SEQUENCE No. (e.g., 1, 2, 3, etc.); […] (e.g., Cells, Incubation, Reagent, etc.); VALUE and DESCRIPTION.
1; Cells; 5 uL; white, solid bottom 1536-well Greiner assay plate.
2; Compounds; 23 nL; Kalypsis pin tool (Wako USA) equipped with a 1536-well pin head to transfer to the assay plates.
3; Incubation; 48 hours; 37C incubation.
4; Reagent;5uL; CellTiter Glo (Promega).
5; Detector; 425V; Luminescence; Viewlux PerkinElmer.
NOTES (numbers refer to Sequence numbers above)
1. The cell-based screening methods employed in this study were like those previously published. Briefly, the corresponding myeloma cell lines were screened in 1,536-well plates with 500 cells, 5-uL per well for inhibition of cell viability (assessed by measuring ATP levels with CellTiterGlo).
2. NCATS MIPE 4.0 library of approved and investigational drugs were added using the Kalypsis pin tool. Wells treated with DMSO only for 100% viability and media only for 0% viability were used as controls.
3. The assay plates were covered and incubated for 48 hours in a 37C, 5% CO2 incubator with controlled humidity.
4. After 48 hours, CellTilter-GloTM luminescent substrate mix (Promega) reagent was added to the assay plate and plates we incubated for 5 min at room temperature.
5. Signal was measured as median relative luminescence units on a ViewLux (PerkinElmer) multiplate reader.
[1] Heske CM, Davis MI, Baumgart JT, Wilson K, Gormally MV, Chen L, Zhang X, Ceribelli M, Duveau DY, Guha R, Ferrer M, Arnaldez FI, Ji J, Tran HL, Zhang Y, Mendoza A, Helman LJ, Thomas CJ. Matrix Screen Identifies Synergistic Combination of PARP Inhibitors and Nicotinamide Phosphoribosyltransferase (NAMPT) Inhibitors in Ewing Sarcoma. Clin Cancer Res. 2017 Dec 1;23(23):7301-7311. doi: 10.1158/1078-0432.CCR-17-1121. Epub 2017 Sep 12. PMID: 28899971; PMCID: PMC6636827.
Potency is read from the fitted curve at half-maximal effect.

Row | SMILES | Potency
1 | O=C(O)c1cccnc1Nc1cccc(C(F)(F)F)c1 | inactive
2 | CC(S)C(=O)NCC(=O)O (stereo not given) | inactive
3 | CC(=O)N1CCN(c2ccc(OC[C@H]3CO[C@](Cn4ccnc4)(c4ccc(Cl)cc4Cl)O3)cc2)CC1 | 16.6 µM (active)
4 | CN1CCC(=C2c3ccccc3CCc3sccc32)CC1 | 18.7 µM (active)
5 | Cc1cccc(C)c1OCC(=O)N[C@@H](Cc1ccccc1)[C@@H](O)C[C@H](Cc1ccccc1)NC(=O)[C@H](C(C)C)N1CCCNC1=O | 18.7 µM (active)
6 | CCN(CCO)CCCC(C)Nc1ccnc2cc(Cl)ccc12 (stereo not given) | inactive
7 | O=c1cc(N2CCOCC2)oc2c(-c3ccccc3)cccc12 | 10.5 µM (active)
8 | NNc1nncc2ccccc12 | inactive
9 | COC(=O)N[C@H](C(=O)N[C@@H](Cc1ccccc1)[C@@H](O)CN(Cc1ccc(-c2ccccn2)cc1)NC(=O)[C@@H](NC(=O)OC)C(C)(C)C)C(C)(C)C | inactive
10 | CC(C)C[C@H](NC(=O)[C@H](Cc1ccccc1)NC(=O)c1cnccn1)B(O)O | 0.0083 µM (active)
11 | CN(C)CCCC1(c2ccc(F)cc2)OCc2cc(C#N)ccc21 (stereo not given) | inactive
12 | CN(C)CCc1c[nH]c2ccc(Cn3cncn3)cc12 | inactive
13 | O=C(OC1C[C@H]2CC[C@@H](C1)[N+]21CCCC1)C(O)(c1ccccc1)c1ccccc1 (stereo not given in full) | inactive
14 | N=C(N=C(N)N)N1CCOCC1 | inactive
15 | CCC1=C(C)CN(C(=O)NCCc2ccc(S(=O)(=O)NC(=O)NC3CCC(C)CC3)cc2)C1=O (stereo not given) | inactive
16 | O=C1CCc2ccc(OCCCCN3CCN(c4cccc(Cl)c4Cl)CC3)cc2N1 | 18.7 µM (active)
17 | c1cnc2cc3c(cc2n1)C1CNCC3C1 | inactive
18 | CC(C)(S)[C@@H](N)C(=O)O | inactive
19 | Cc1nc(Nc2ncc(C(=O)Nc3c(C)cccc3Cl)s2)cc(N2CCN(CCO)CC2)n1 | 0.833 µM (active)
20 | O=C(O)c1cccc(-c2noc(-c3ccccc3F)n2)c1 | inactive

Row | SMILES | Potency
21 | Cc1nc(-c2ccc(OCC(C)C)c(C#N)c2)sc1C(=O)O | inactive
22 | COc1cc2c(N3CCN(C(=O)Nc4ccc(OC(C)C)cc4)CC3)ncnc2cc1OCCCN1CCCCC1 | 9.35 µM (active)
23 | CCCCN(CCCC)CCC(O)c1cc2c(Cl)cc(Cl)cc2c2cc(C(F)(F)F)ccc12 (stereo not given) | 18.7 µM (active)
24 | CCCCCCCCCCCCCCCCCCCCCCO | inactive
25 | NS(=O)(=O)c1cc(C(=O)O)c(NCc2ccco2)cc1Cl | inactive
26 | Cc1ccc(S(=O)(=O)NC(=O)NN2CC3CCCC3C2)cc1 (stereo not given) | 20.9 µM (active)
27 | O=C(O)CCNC(=O)c1ccc(N=Nc2ccc(O)c(C(=O)O)c2)cc1 | inactive
28 | COC(=O)C1=C(C)NC(C)=C(C(=O)OC(C)C)C1c1cccc2nonc12 (stereo not given) | 26.4 µM (active)
29 | Nc1ccn([C@@H]2O[C@H](CO)[C@@H](O)C2O)c(=O)n1 (stereo not given in full) | inactive
30 | COc1c(O)cc2c(c1O)[C@@H]1O[C@H](CO)[C@@H](O)[C@H](O)[C@H]1OC2=O | inactive
31 | CC(C)c1ccc2c(c1)c(SC(C)(C)C)c(CC(C)(C)C(=O)O)n2Cc1ccc(Cl)cc1 | inactive
32 | COc1cc2nc(N3CCN(C(=O)C4CCCO4)CC3)nc(N)c2cc1OC (stereo not given) | inactive
33 | N[C@@H](Cc1cc(I)c(Oc2cc(I)c(O)c(I)c2)c(I)c1)C(=O)O | inactive
34 | O=C1c2c(O)cc(O)cc2OC(c2ccc(O)c(O)c2)C1O (stereo not given) | inactive
35 | Cc1cc(Cl)ccc1OCCCC(=O)NO | 20.9 µM (active)
36 | CCCCC(CC)COC(=O)C(C#N)=C(c1ccccc1)c1ccccc1 (stereo not given) | inactive
37 | COc1cc(Nc2c(C#N)cnc3cc(OCCCN4CCN(C)CC4)c(OC)cc23)c(Cl)cc1Cl | 2.64 µM (active)
38 | O=C(c1ccccc1)c1ccc2n1CCC2C(=O)O (stereo not given) | 20.9 µM (active)
39 | O=C(O)c1cn(-c2ccc(F)cc2)c2cc(N3CCNCC3)c(F)cc2c1=O | inactive
40 | O=C1c2ccccc2-c2n[nH]c3cccc1c23 | inactive
